According to the supplement of paper PMC8253809:
Where “and” joins values, the source holds several entries; their conditions need not be identical. Equal values may be shown once.

What was measured:
Test in all cases: growth inhibition (% activity, log2 RLU normalised to DMSO / staurosporine); higher = more growth inhibition
Conditions in all cases: 33 µM
DIPGX29 = tested on: DIPGX29 (H3.3 K27M diffuse intrinsic pontine glioma line)
How it was run: (§1)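 Approved drugs were tested in triplicate at a single final concentration of about 33 μM for 7 days at 37 °C, 5% CO2, on pHGG cell lines and H9-derived neural stem cells. Readout was CellTiter-Glo luminescence, log2-transformed and scaled per plate to % activity between solvent and positive control wells. The median over replicates gives the growth-inhibition value.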

DIPGX37 = tested on: DIPGX37 (H3.3 K27M diffuse intrinsic pontine glioma line)
How it was run: as §1

DIPGX7 = tested on: DIPGX7 (H3.3 K27M diffuse intrinsic pontine glioma line)
How it was run: as §1

DIPGX9 = tested on: DIPGX9 (diffuse intrinsic pontine glioma line)
How it was run: as §1

HGGX39 = tested on: HGGX39 (paediatric high-grade glioma line)
How it was run: as §1

HGGX6 = tested on: HGGX6 (H3.3 G34R paediatric high-grade glioma line)
How it was run: as §1

HNSC = tested on: HNSC
How it was run: as §1

SUDIPGIV = tested on: SUDIPGIV (diffuse intrinsic pontine glioma line)
How it was run: as §1

SUDIPGVI = tested on: SUDIPGVI (diffuse intrinsic pontine glioma line)
How it was run: as §1

SUDIPGXIII = tested on: SUDIPGXIII (diffuse intrinsic pontine glioma line)
How it was run: as §1

Compound	growth inhibition (DIPGX29)	growth inhibition (DIPGX37)	growth inhibition (DIPGX7)	growth inhibition (DIPGX9)	growth inhibition (HGGX39)	growth inhibition (HGGX6)	growth inhibition (HNSC)	growth inhibition (SUDIPGIV)	growth inhibition (SUDIPGVI)	growth inhibition (SUDIPGXIII)
CN(C)CCc1c[nH]c2ccc(CS(=O)(=O)N3CCCC3)cc12	1.96%	3.12%	1.45%	1.71%	2.56%	3.04%	1.98%	0.896%	3.66%	-0.309%
CO[C@H]1O[C@@H]2O[C@@]3(C)CC[C@H]4[C@H](C)CC[C@@H]([C@H]1C)[C@@]24OO3	0.229%	0.466%	1.37%	2.08%	3.99%	5.37%	3.37%	13.7%	1.25%	14.3%
Oc1ccc(/C=C/c2cc(O)cc(O)c2)cc1	2.03%	-0.532%	4.05%	1.48%	1.37%	2.36%	3.97%	-5.92%	1.29%	-0.764%
C=CCNC(N)=S	-0.199%	0.393%	-0.932%	-0.168%	1.56%	1.43%	-1.32%	-1.24%	-2.19%	-0.232%
N[C@H](Cc1ccccc1)C(=O)O	1.07%	4.02%	1.99%	1.11%	3.77%	0.895%	14.5%	3.32%	2.63%	2.11%
C[N+]1(C)[C@@H]2C[C@@H](OC(=O)C(O)(c3cccs3)c3cccs3)C[C@H]1[C@@H]1O[C@@H]12	-2.02%	-0.731%	-2.26%	-2.3%	-2.1%	-0.274%	-3.15%	-1.02%	-2.31%	0.889%
CC(C)C(=O)Nc1ccc([N+](=O)[O-])c(C(F)(F)F)c1	1.6%	2.28%	2.18%	2.7%	11.9%	0.873%	6.29%	5.63%	3.39%	2.07%
CN(C/C=C/C#CC(C)(C)C)Cc1cccc2ccccc12	-0.633% and -1.72%	-0.939% and -0.818%	-1.38% and -1.19%	0.275% and -0.829%	1.78% and -1.01%	0.104% and -1.17%	-0.321% and -4.36%	-0.307% and 0.598%	1.93% and -1.67%	-1.07% and -1.51%
CC(C)(OCc1nn(Cc2ccccc2)c2ccccc12)C(=O)O	-3.94%	-1.16%	-1.8%	-2.2%	-3.82%	-4.18%	-2.36%	-3.25%	-2.56%	0.0548%
Cc1nc(-c2ccc(OCC(C)C)c(C#N)c2)sc1C(=O)O	0.052%	-0.105%	1.2%	1.34%	2.02%	3.15%	-1.07%	-0.558%	-0.306%	1.95%
C#CC1(O)CCC2C3CCc4cc(OC)ccc4C3CCC21C (stereo not given)	0.518%	-0.765%	-0.178%	1.8%	0.428%	1.53%	-0.897%	-1.25%	2.06%	-0.164%
O=C(OCC(O)CO)c1ccccc1Nc1ccnc2cc(Cl)ccc12 (stereo not given)	0.939%	1.64%	-1.23%	1.63%	3.28%	1.2%	0.63%	-4.61%	2.77%	0.927%
Cc1nccn1CC1CCc2c(c3ccccc3n2C)C1=O (stereo not given)	2.17% and 0.0485%	1.96% and -0.656%	5.12% and 2.92%	1.4% and -0.3%	4.82% and 1.34%	1.68% and -1.02%	3.47% and -2.09%	-0.0678% and -2.33%	2.21% and -0.977%	-0.102% and 0.0786%
CCCCCCCCOc1ccccc1C(=O)Nc1ccc(C(=O)OCC[N+](C)(CC)CC)cc1	1.1%	-1.75%	3.53%	2.15%	53.7%	10.8%	1.89%	4.07%	-1.27%	2.78%
CC1(C(=O)O)CCC2(C)CCC3(C)C(=CC(=O)C4C5(C)CCC(OC6OC(C(=O)O)C(O)C(O)C6OC6OC(C(=O)O)C(O)C(O)C6O)C(C)(C)C5CCC43C)C2C1 (stereo not given)	-2.43%	0.376%	-1.5%	-0.788%	-1.63%	-0.137%	-2.93%	-1.58%	-3.15%	0.0626%
COc1cnc(NS(=O)(=O)c2ccc(N)cc2)nc1	-0.629%	0.775%	-0.856%	0.181%	-0.248%	0.442%	0.00282%	-1.59%	0.403%	1.01%
COc1c(C)c2c(c(O)c1C/C=C(\C)CCC(=O)O)C(=O)OC2	19.1%	19%	12%	16.2%	18.1%	14.7%	57.6%	10.7%	11.8%	-4.08%
C[C@]12CC[C@@H]3c4ccc(O)cc4CC[C@H]3[C@@H]1CC[C@@H]2O	-1.16%	1.54%	-0.611%	-0.154%	0.663%	2.45%	-4.69%	-0.561%	-3.66%	1.49%
CC/C(=C(\c1ccccc1)c1ccc(OCCN(C)C)cc1)c1ccccc1	7.72%	1.28%	12.1%	3.63%	11.1%	10.5%	21%	7.38%	5.56%	2.99%

Compound	growth inhibition (DIPGX29)	growth inhibition (DIPGX37)	growth inhibition (DIPGX7)	growth inhibition (DIPGX9)	growth inhibition (HGGX39)	growth inhibition (HGGX6)	growth inhibition (HNSC)	growth inhibition (SUDIPGIV)	growth inhibition (SUDIPGVI)	growth inhibition (SUDIPGXIII)
O=C1CN2Cc3c(ccc(Cl)c3Cl)N=C2N1	-0.095%	-0.968%	-0.492%	0.847%	3.51%	9.62%	-2.73%	-0.36%	0.709%	-4.79%
C[C@]12C=CC(=O)C=C1CC[C@H]1[C@@H]3C[C@@H](O)[C@](O)(C(=O)CO)[C@@]3(C)C[C@H](O)[C@@]12F	0.877%	1.05%	-1.73%	3.73%	-0.649%	-0.097%	-1.58%	-3.68%	0.457%	1.54%
OC(CCN1CCCCC1)(c1ccccc1)C1CC2C=CC1C2 (stereo not given)	-0.000402%	-2.1%	1.09%	-1.44%	-1.06%	-1.38%	0.31%	-2.82%	-4.33%	1%
CC(C(=O)O)c1ccc2c(c1)CC(=O)c1ccccc1S2 (stereo not given)	1.3%	4.16%	2.06%	1.25%	2.45%	2.99%	1.66%	-1.48%	4.71%	0.56%
O=c1oc2c(O)c(O)cc3c(=O)oc4c(O)c(O)cc1c4c23	1.91%	2.55%	2.78%	2.1%	1.54%	-1.49%	-1.26%	-0.815%	-0.974%	1.4%
CCCc1cc(=O)[nH]c(=S)[nH]1	-0.542%	1.03%	-0.794%	1.7%	-0.649%	-0.265%	-0.282%	-1.58%	0.156%	1.61%
NNC(=O)c1ccncc1.Nc1ccc(C(=O)O)c(O)c1	0.532%	2.72%	1.7%	2.6%	2.23%	1.63%	-0.818%	0.972%	3.47%	-1.36%
CCCCCCCCCCOc1cc2c(O)c(C(=O)OCC)cnc2cc1OCC	-0.3%	-1.31%	1.61%	-0.589%	1.16%	-2.39%	8.91%	1.52%	-8.46%	-1.19%
c1ccc2c(c1)CCCC2C1=NCCN1 (stereo not given)	1.99%	2.84%	1.62%	2.1%	2.48%	2.7%	8.78%	3.45%	2.93%	0.717%
CC(C(=O)O)c1cccc(Oc2ccccc2)c1 (stereo not given)	1.86% and -0.732%	4.27% and 0.295%	0.905% and -1.45%	0.241% and -0.0623%	1.32% and -0.621%	2.03% and -0.313%	0.908% and -1.16%	-2.87% and -3.43%	3.45% and 0.152%	0.892% and 1.49%
COc1cc2c(cc1O)CC[C@@H]1[C@@H]2CC[C@]2(C)[C@@H](O)CC[C@@H]12	9.48%	1.66%	9.77%	16.5%	13.2%	11.7%	53.5%	20.7%	-1.23%	1.78%
CN(C)CCCN1c2ccccc2Sc2ccc(C(F)(F)F)cc21	1.07%	1.48%	0.326%	0.717%	3.34%	0.498%	-0.762%	2.79%	0.329%	-5.35%
NC(=O)CC[C@H](N)C(=O)O	-1.66%	0.802%	-0.27%	0.17%	-0.498%	-1.45%	-2.34%	-1.24%	1.4%	-0.384%
CN(C)CCN(Cc1cccs1)c1ccccn1	1.96%	3.64%	1.81%	0.429%	5.09%	1.78%	2.78%	0.871%	3.63%	0.391%
COc1cc2c(cc1OC)C(=O)C(CC1CCN(Cc3ccccc3)CC1)C2 (stereo not given)	4.4%	-6.1%	3.13%	-1.15%	-1.59%	0.576%	9.45%	-1.23%	-7.35%	-4.73%
COc1ncnc(NS(=O)(=O)c2ccc(N)cc2)c1OC	0.769%	2.24%	1.07%	2.03%	0.995%	1.53%	-1.3%	-0.0587%	-0.393%	1.69%
CN1CCN2c3ncccc3Cc3ccccc3C2C1 (stereo not given)	-2.74%	-1.56%	-0.7%	-1.19%	1.93%	-2.31%	2.94%	-0.123%	-5.43%	-0.736%
CC(=O)/N=c1/sc(S(N)(=O)=O)nn1C	1.46%	2.45%	2.3%	1.1%	4.29%	1.67%	5.67%	0.751%	1.6%	-14.4%
